Measurements published in PMC4336329 (PLoS ONE, 2015).
About 14,000 (4.5%) of roughly 310,000 compounds showed an effect of 50% or more. The effect is printed as a negative number. The list comes from a sample in which strong results are over-represented; it also holds similar structures and randomly drawn compounds.

These molecules were tested against human ether-à-go-go-related gene (hERG) potassium channel (human, UniProt Q12809) (assay: primary screen, population patch clamp on CHO cells stably expressing hERG; higher = less effect of the substance).
Sequence of human ether-à-go-go-related gene (hERG) potassium channel (Q12809 whole entry, looked up): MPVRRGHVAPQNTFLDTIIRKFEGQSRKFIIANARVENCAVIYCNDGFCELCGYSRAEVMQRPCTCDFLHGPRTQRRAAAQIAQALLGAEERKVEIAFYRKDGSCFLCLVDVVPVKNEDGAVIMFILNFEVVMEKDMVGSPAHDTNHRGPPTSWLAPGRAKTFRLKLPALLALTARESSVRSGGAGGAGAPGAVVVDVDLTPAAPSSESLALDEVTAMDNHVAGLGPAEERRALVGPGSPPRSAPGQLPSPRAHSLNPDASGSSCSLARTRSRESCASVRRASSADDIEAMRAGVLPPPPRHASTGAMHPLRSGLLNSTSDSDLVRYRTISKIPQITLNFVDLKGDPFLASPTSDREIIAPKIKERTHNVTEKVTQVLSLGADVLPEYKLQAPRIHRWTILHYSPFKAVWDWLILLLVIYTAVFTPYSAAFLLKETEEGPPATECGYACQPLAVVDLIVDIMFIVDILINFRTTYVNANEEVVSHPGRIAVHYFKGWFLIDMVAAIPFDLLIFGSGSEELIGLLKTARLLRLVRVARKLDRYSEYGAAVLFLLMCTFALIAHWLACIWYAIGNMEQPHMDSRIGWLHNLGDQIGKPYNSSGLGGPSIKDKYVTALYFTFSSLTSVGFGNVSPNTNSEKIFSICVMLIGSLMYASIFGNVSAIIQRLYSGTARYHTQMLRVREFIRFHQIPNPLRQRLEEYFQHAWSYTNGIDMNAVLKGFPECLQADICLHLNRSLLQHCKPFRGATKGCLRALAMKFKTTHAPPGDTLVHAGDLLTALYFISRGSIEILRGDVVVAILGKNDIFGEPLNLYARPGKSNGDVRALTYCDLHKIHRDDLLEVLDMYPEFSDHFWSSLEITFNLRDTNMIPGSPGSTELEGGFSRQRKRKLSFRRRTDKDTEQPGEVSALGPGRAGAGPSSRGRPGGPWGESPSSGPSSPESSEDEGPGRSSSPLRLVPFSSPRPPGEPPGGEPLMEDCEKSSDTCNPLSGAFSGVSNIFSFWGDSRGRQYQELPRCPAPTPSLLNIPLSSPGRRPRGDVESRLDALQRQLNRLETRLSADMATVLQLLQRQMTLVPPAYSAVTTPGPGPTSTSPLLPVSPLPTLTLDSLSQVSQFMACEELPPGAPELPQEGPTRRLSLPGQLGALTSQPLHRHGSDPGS
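Also: peak tail current of the secondary pulse compared with the same well before compound.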

| Structure (SMILES) | hERG current change (%, negative = inhibition) at 10uM [%] |
| --- | --- |
| COCCN1C(=O)N(c2cccc(C)c2)C(=O)C1CC(=O)Nc1cc(OC)cc(OC)c1 (stereo not shown) | 10.2 |
| COc1ccc(N2CC(C(=O)Nc3nc4ccc(OC)cc4s3)CC2=O)cc1 (stereo not shown) | -58.8 |
| COC(=O)c1ccccc1NC(=O)CN1CCN(C(=O)c2ccco2)CC1 | -51.6 |
| O=c1[nH]c(=O)n(CCc2ccccc2)c(O)c1C=NC1CC1 | 3.17 |
| CC1CCC(NCCNC(=O)c2ccco2)CC1 (stereo not shown) | 11.8 |
| OCCCc1nc2n(n1)C(c1ccccc1)C=C(c1ccc(F)cc1)N2 (stereo not shown) | -12.8 |
| O=C(COC(=O)C(Cc1ccccc1)NC(=O)c1ccccc1)c1ccccc1 (stereo not shown) | -1.84 |
| CCCCOc1ccc(C(=O)NCC(=O)N2CCN(C(=O)c3ccco3)CC2)cc1 | -57.4 |
| O=C(c1ccco1)N1CCN(C(=O)c2ccccc2[N+](=O)[O-])CC1 | 22.4 |
| COc1ccc(OC)c(CN2CCC(CNC(=O)Nc3cccc(Cl)c3)CC2)c1 | -60.8 |
| O=C(NCc1ccccc1)/C(=C\c1ccc(O)cc1)NC(=O)c1ccco1 | -20.7 |
| COC(=O)[C@@H]1CCCN1Cc1c(C(=O)N2CCOCC2)nc2c(C)cccn12 | 24.1 |
| CCO.NCCc1c[nH]c2ccc(C(N)=O)cc12.O=C([O-])/C=C\C(=O)[O-] | 11.6 |
| CC1CCCN(C(=O)CCc2ccccc2)C1 (stereo not shown) | -5.7 |
| CC1CCN(c2nc3ccccc3nc2C(C#N)C(=O)OC2CCCCC2)CC1 (stereo not shown) | 11.3 |
| CN(Cc1ccccc1)CC(O)COc1ccc(CNCc2cccnc2)cc1 (stereo not shown) | 1.13 |
| CCNc1ccc(C2(O)C(=O)c3ccccc3C2=O)cc1 | 12.6 |
| COc1ccc(/C=N\NC(=O)c2ccccc2)cc1COc1ccccc1 | 20.6 |
| O=C1CC2(CCN(C(=O)COc3ccccc3)CC2)Oc2ccccc21 | -67.4 |
| CN(C(=O)c1ccc(OC2CCN(Cc3ccccn3)CC2)cc1)C1CCCCC1 | -9.82 |
| COc1ccc(CN2CCN(Cc3ccc(C)cc3)C(CCO)C2)cc1OC (stereo not shown) | -54.3 |
| Cc1cc(N2CCN(c3ccccc3)CC2)nc(-c2ccccc2O)n1 | 6.15 |

| Structure (SMILES) | hERG current change (%, negative = inhibition) at 10uM [%] |
| --- | --- |
| CCOC(=O)N1CCN(c2c(N3CCN(c4cccc(C(F)(F)F)c4)CC3)c(=O)c2=O)CC1 | -46.4 |
| O=C(CCN1C(=O)c2ccccc2S1(=O)=O)N1CCN(c2ccc(F)cc2)CC1 | -61.9 |
| O=S(=O)(c1ccc(OC(F)(F)F)cc1)N1CCC(O)(c2cccc(C(F)(F)F)c2)CC1 | -4.35 |
| Cc1ccc(N2CC(NC(=O)C(=O)c3c(C)[nH]c4ccccc34)CC2=O)cc1C (stereo not shown) | -10.1 |
| Cc1ccccc1-c1cnn(-c2cccc([N+](=O)[O-])c2)c1N | -56.7 |
| COc1cc(OC)c2c(C)cc(=O)oc2c1C(CCN1CCN(c2ccccc2)CC1)c1ccc2c(c1)OCO2 (stereo not shown) | -11.1 |
| COc1ccc(N2CC(C(=O)OCC(=O)c3ccc(C)cc3)CC2=O)cc1 (stereo not shown) | 13.9 |
| CC(C)C[C@@H](CO)N1CCN(CCCc2ccccc2)CCC1=O | -31.1 |
| Cc1cc(C)cc(NC(=O)CN2CCC(C(=O)c3ccccc3)CC2)c1 | -48.6 |
| Cc1ccc(OC(C)c2nnc(N)s2)cc1Cl (stereo not shown) | -2.12 |
| CCc1ccc(/C=C2\SC(=S)N(CCCC(=O)Nc3nccs3)C2=O)cc1 | 8.83 |
| CCc1ccc(NC(=O)CCNS(=O)(=O)c2cccc3nsnc23)cc1 | -14.9 |
| COc1ccccc1NC(=O)CNc1ccc(F)c(Cl)c1 | -11.7 |
| O=C(Nc1ccc2c(c1)nc1n2CCCCC1)c1cc(S(=O)(=O)N2CCOCC2)ccc1Cl | -15.5 |
| Br.Cn1c(=N)n(CC(=O)c2ccc(Br)s2)c2ccccc21 | -6.86 |
| CCCC(=O)Nc1ccc2c(c1)nc(CN1CCN(C(=O)OCC)CC1)n2CC | 9.54 |
| COc1ccc(CC(=O)Nc2c(C(=O)N3CCN(c4ncccn4)CC3)oc3ccccc23)cc1 | -63.7 |
| CCOC(=O)N1CCN(C(=O)C2CCC(=O)N(Cc3ccc(Cl)cc3)C2)CC1 (stereo not shown) | -40.5 |
| Cc1ccc(S(=O)(=O)C2(C(=O)N3CCCCC3C)CC2)cc1 (stereo not shown) | 1.58 |
| C/C(=N\NC(=O)c1nnn(-c2nonc2N)c1-c1cccs1)c1ccc(C)cc1 | -0.452 |
| O=C(O)C/C(=C\c1ccc(Cl)cc1)c1nc2ccccc2o1 | 6.78 |
| CN(C)S(=O)(=O)n1cc(/C=C(\NC(=O)c2ccccc2Cl)C(=O)N2CCOCC2)c2ccccc21 | -7.07 |

| Structure (SMILES) | hERG current change (%, negative = inhibition) at 10uM [%] |
| --- | --- |
| O=C(Nc1ccc(Oc2cccnc2)cc1)C1CCN(Cc2cc(Cl)ccc2O)CC1 | -45.9 |
| CCN1CCN(C(=O)c2ccc(CS(=O)Cc3ccc(C)cc3)o2)CC1 (stereo not shown) | 11 |
| O=[N+]([O-])c1ccc(N2CCOCC2)cc1N1CCCCC1 | -5.12 |
| Cc1ccc(OC(C)C(=O)Nc2ccccc2C(=O)N2CCN(C)CC2)cc1 (stereo not shown) | -5.11 |
| O=C(CN1CCN(C(=O)C2CC2)CC1)Nc1cc(C(F)(F)F)cc(C(F)(F)F)c1 | -54.4 |
| CCCc1ncc(CN2CCC(C(=O)Nc3cccc(-c4cscn4)c3)CC2)cn1 | -34.9 |
| O=C(/C=C/c1ccc(Cl)cc1)N1CCOCC1 | 9.65 |
| NS(=O)(=O)c1ccc(N2CCN(CCOc3ccc(Cl)cc3)CC2)nc1 | -69.8 |
| O=C(c1ccccc1)N1CCN(C(=O)c2ccncc2)CC1 | 14.3 |
| O=C1CC(N2CCOCC2)=NN1c1ccc([N+](=O)[O-])cc1 | -8.54 |
| Cc1ccc(C)c(NC(=O)CSc2nnc(CCNC(=O)OC(C)(C)C)o2)c1 | -12.3 |
| Cc1cccc(-n2cc(-c3ccc([N+](=O)[O-])cc3)[nH]c2=S)c1 | -2.96 |
| O=C(CCc1ccccc1)N1CCN(c2ccc(Cl)cc2)CC1 | -35.1 |
| CC(C)C(c1nnnn1Cc1cccs1)N1CCN(c2ccccc2)CC1 (stereo not shown) | 20 |
| CCOC(=O)c1c(C)nsc1NCc1ccccc1 | 5.94 |
| CCSc1ccccc1C(=O)N1CCN(c2ccc([N+](=O)[O-])cc2)CC1 | -79.4 |
| COc1ccc(C(=O)N2CCC(n3c(C)nc4cc(F)ccc43)CC2)cc1 | -73.4 |
| O=C(CN(c1ccc2c(c1)OCCO2)S(=O)(=O)c1ccccc1)NCc1ccco1 | 4.37 |
| CC(CCc1ccccc1)NCC(O)c1ccc(O)c(C(N)=O)c1.Cl (stereo not shown) | -30.6 |
| Cc1ccc(N2CC(C(=O)N3CCOCC3)CC2=O)cc1C (stereo not shown) | 6.52 |
| CCn1c(CNC(=O)COc2ccc(C(C)C)cc2)nnc1SCC(=O)Nc1cc(F)ccc1C | -65.7 |
| COc1cc(OC)cc(C(=O)N[C@H](C(=O)Nc2ccc(NC(C)=O)cc2)C(C)C)c1 | 13 |

| Structure (SMILES) | hERG current change (%, negative = inhibition) at 10uM [%] |
| --- | --- |
| Cc1ccc(CSc2ncnc3ccccc23)cc1 | 11.3 |
| CCCCn1c(=O)[nH]c(=O)c2c1nc(-c1ccc(OCC)cc1)n2CC | 1.27 |
| CC(C)CNC(=O)[C@H](Cc1ccccc1)NC(=O)c1ccco1 | -6.82 |
| COc1cc(OC)c2ccc(=O)oc2c1C(CCN1CCCC1)c1ccc(N(C)C)cc1 (stereo not shown) | -24.1 |
| Cc1ccc(NC(=S)N/N=C2\CC(C)(C)Oc3ccc(O)cc32)cc1 | 12 |
| COC(=O)c1c(NC(=O)CS(=O)(=O)c2ccccc2)sc(C)c1C | -21.6 |
| CCc1nnc(NC(=O)C2CCCN2S(=O)(=O)c2ccccc2)s1 (stereo not shown) | 14.8 |
| O=C(c1ccc2c(=O)n3c(nc2c1)CCCCC3)N1CCN(c2ccc(Cl)cc2)CC1 | -48 |
| CCOc1ccc(OCC(=O)NCCc2nc3ccccc3[nH]2)cc1 | -34.6 |
| COc1ccc(C(=O)Nc2cccc(-c3nnc(-c4ccco4)o3)c2)cc1 | -37.4 |
| CC1CC(C)CN(CCCNC(=O)c2ccc3nc(N4CCOCC4)sc3c2)C1 (stereo not shown) | -19.5 |
| COCCNC(=O)c1ccccc1-c1nc(-c2ccccc2Cl)no1 | -9.09 |
| CCOC(=O)C1(CCOc2ccccc2)CCN(Cc2ccc3nonc3c2)CC1 | -17 |
| Cn1c2ccccc2c2cnn(CC(=O)N3CCC4(CC3)OCCO4)c(=O)c21 | -22.2 |
| CC(NC(=O)C(=O)N1CCOCC1)C(c1cccs1)N1CCN(c2ccc(F)cc2)CC1 (stereo not shown) | -0.955 |
| COC(=O)c1cc(S(=O)(=O)NCC2CCN(Cc3ccc(Cl)cc3)CC2)cn1C | -17 |
| CCOC(=O)c1ccccc1NC1c2ccccc2C(=O)N1C1CCN(C(=O)OCC)CC1 (stereo not shown) | -56.4 |
| NC(=O)c1cc([N+](=O)[O-])c(Cl)cc1NCc1cccnc1 | -8.53 |
| CC(C)CN1CCC(=O)N([C@H](COc2ccccc2)c2ccccc2)CC1 | -75.3 |
| Cc1ccc(OCCCN(C)C)c(Br)c1 | -20.6 |
| COc1ccc(CC2(CO)CCN(Cc3ccc4c(c3)CCO4)CC2)cc1 | -65.7 |
| Cc1ccc(S(=O)(=O)N2CCN(Cc3nc4sc(C)c(C)c4c(=O)[nH]3)CC2)cc1 | 18.2 |
